For 24 compounds, Potency and outcome results are on record in PubChem BioAssay (NCATS).

Records with an inconclusive call do not appear. Where a call stands in place of a potency, no number is given. Calls of active or inactive are those of the source. Calls come from the whole dose curve; as a rule, active = well fitted inhibition curve with a large enough effect; inconclusive = small, poorly fitted or top-dose-only effect; inactive = no such curve, though single readings can be large or run the other way. Where a SMILES comes first, the peptide text is derived from it. Bridges are numbered along the chain shown (N, C = ends). [ ]: non-standard residue; d: D form. The star is where a group is joined. ξ: configuration not given here. ξPhe(βξ-Me) = CC(c1ccccc1)C(N)C(=O)O; X1 = CCC(C)C(N)C1=NC(C(=O)*)CS1; dOrn = NCCC[C@@H](N)C(=O)O; GABA = NCCCC(=O)O

The test is described as follows: P-glycoprotein substrates identified in KB-3-1 adenocarcinoma cell line, qHTS therapeutic library screen (AID 1346986). Note: nearly all actives have a fitted effect of over 60% in size. To be noted: KB-3-1 parental cells viability, CellTiter-Glo, 72 h; series mostly up to 44.5 µM. The procedure, abridged: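 Resistance attributable to P-gp was assessed by comparing AC50 in KB-8-5-11 with parental KB-3-1 and by tariquidar reversal. Cells were exposed 72 h and viability read by CellTiter-Glo.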
(In qHTS, concentration-response curves come from the screen itself.)
As to `CCOc1nc2cccc(C(=O)O)c2n1Cc1ccc(-c2ccccc2-c2noc(=O)[nH]2)cc1`, the Potency result is “inactive”.

On to `CN1C(=O)c2ccccc2-n2c(nc3ccccc3c2=O)[C@@]12O[C@H]2c1ccccc1`, for which the Potency result was “inactive”.

As for `COC(=O)C1=COC(OC2OC(CO)C(O)C(O)C2O)C2C1CC(OC(=O)C(O)CC(=O)O)C2C` (centres undefined), the Potency result was “inactive”.

Take `CCC(C)C(N)C1=NC(C(=O)N[C@@H](CC(C)C)C(=O)N[C@H](CCC(=O)O)C(=O)N[C@H](C(=O)N[C@H]2CCCCNC(=O)[C@H](CC(N)=O)NC(=O)[C@@H](CC(=O)O)NC(=O)[C@H](Cc3cnc[nH]3)NC(=O)[C@@H](Cc3ccccc3)NC(=O)[C@H]([C@@H](C)CC)NC(=O)[C@@H](CCCN)NC2=O)[C@@H](C)CC)CS1` (some centres undefined) (X1-L[dE]IK[dOrn]I[dF]H[dD]N; lactam 4-C): the Potency result was “inactive”.

As to `CCC(NC(=O)CC(NC(=O)C(CO)NC(=O)C(CC)NC(=O)c1ccc[nH]1)c1ccccc1)C(=O)O` (centres undefined), the Potency entry is “inactive”.

For `COCC(=O)N1CCc2cc(-c3csc(NC(=O)c4cc(OC)cc(OC)c4)n3)ccc21`, the Potency entry was “inactive”.

In the case of `Cc1ccc2c(c1)C=Cc1cc(C)ccc1C2c1cn(Cc2ccc(C(=O)Nc3nn[nH]n3)o2)c(=O)[nH]c1=S`, the Potency entry was “inactive”.

Take `C[C@H]1CN(C[C@H](Cc2ccccc2)C(=O)NCC(=O)O)CC[C@@]1(C)c1cccc(O)c1`: the Potency entry is “inactive”.

Turning to `C/C=C/C1=CC2=C(CO1)C(=O)[C@](C)(O)[C@H](OC(=O)c1c(O)cc(OC)c(O)c1C)C2`, the Potency entry is “inactive”.

`C=C1C[C@]23C[C@H]1CC[C@H]2[C@@]12C=C[C@H](O)[C@@](C)(C(=O)O1)[C@H]2[C@@H]3C(=O)O`: the Potency entry is “inactive”.

With `C[C@H]1C[C@H]2[C@@H]3CCC4=CC(=O)C=C[C@]4(C)[C@@]3(F)[C@@H](O)C[C@]2(C)[C@@]1(O)C(=O)COP(=O)(O)O`, the Potency entry was “inactive”.

For `CC1(C)O[C@@]2(C)CC[C@@H]1C[C@@H]2OC1OC(CO)C(O)C(O)C1O` (some centres undefined), the Potency entry is “inactive”.

With `CC(=O)OCCC(C)CCC1C(C)(O)CCC2C(C)(C)CCCC21C` (centres undefined), the Potency entry was “inactive”.

For `CCN(c1cc(C#CCN2CCOCC2)cc(C(=O)NCc2c(C)cc(C)[nH]c2=O)c1C)C1CCC(N(C)CCOC)CC1` (centres undefined), the Potency entry is “inactive”.

`C[C@@H]1O[C@@H](O[C@H]2[C@H](OC(=O)[C@]34CCC(C)(C)C[C@H]3C3=CCC5[C@@]6(C)C[C@H](O)[C@H](O[C@@H]7O[C@H](CO[C@@H]8OC[C@H](O)[C@H](O)[C@H]8O)[C@@H](O)[C@H](O)[C@H]7O)C(C)(C)C6CC[C@@]5(C)[C@]3(C)C[C@H]4O)OC[C@@H](O)[C@@H]2O)[C@H](O)[C@H](O[C@@H]2OC[C@](O)(CO)[C@H]2O)[C@H]1O[C@@H]1OC[C@H](O)[C@H](O[C@@H]2OC[C@@H](O)[C@H](O)[C@H]2O)[C@H]1O` (some centres undefined): the outcome is “inactive [at 9.29 µM]”.

On to `COc1c(C)c2c(c(O)c1C/C=C(\C)CC/C=C(\C)CCC(=O)O)C(=O)OC2`, for which the Potency entry was “inactive”.

For the compound `CC(=O)OC[C@]12[C@H](OC(C)=O)C(=O)[C@@H]3[C@@H](OC(C)=O)[C@@]14O[C@@]3(C)COC(=O)c1cccnc1[C@@H](C)[C@H](C)C(=O)O[C@@H]([C@H](OC(C)=O)[C@@H]2OC(C)=O)[C@]4(C)O`, the Potency result is “inactive”.

`COC(=O)CC[C@@H](C)[C@H]1CC[C@H]2[C@@H]3CC(=O)[C@H]4C[C@H](OC(C)=O)CC[C@]4(C)[C@H]3CC[C@]12C`: the Potency entry was “inactive”.

In the case of `C=C1[C@H]2[C@H](O[C@@H]3O[C@H](COC(=O)/C=C/c4cc(OC)c(O)c(OC)c4)[C@@H](O)[C@H](O)[C@H]3O)OC=C(C(=O)O)[C@H]2C[C@@H]1O`, the Potency result is “inactive”.

Turning to `CC(=O)O[C@@]1(C)C[C@@H](O)[C@]2(O)C=CO[C@@H](O[C@@H]3O[C@H](CO)[C@@H](O)[C@H](O)[C@H]3O)[C@@H]21`, the Potency result is “inactive”.

For the compound `CC(C)CC1NC(=O)C(C(C)c2ccccc2)NC(=O)C(C(C)C)NC(=O)C(C)NC(=O)CCCNC(=O)C(Cc2c[nH]c3ccccc23)NC(=O)C(C)NC1=O` (stereo not drawn) (cyclo([GABA]AV[ξPhe(βξ-Me)]LAW); configuration not given here), the Potency entry is “inactive”.

In the case of `CC1CCC2C(C)(C)C(O)CCC2(C)C12Cc1c(O)cc3c(c1O2)C(N)=NC3` (centres undefined), the Potency entry was “inactive”.

Consider `CC1(C)C(=O)C(C)(C)c2cc(C(=O)Nc3ccc(C(=O)O)cc3)ccc21`, for which the Potency entry was “inactive”.

With `CC(=O)N[C@H](Cc1ccc(O)cc1)C(=O)N[C@H](CCCN=C(N)N)C(=O)N[C@H](Cc1ccccc1)C(N)=O` (Ac-[dY]-[dR]-[dF]-NH2), the Potency entry was “inactive”.
